Measured values reported in PubChem BioAssay (Tox21).
Results filed as inconclusive are left out. A number with no mark means an inactive call. Active and inactive are the calls of the source. Unless noted, the call rests on the fitted dose curve.

Test: p53 small molecule agonists, cell-based qHTS assay: qHTS cell viability counter screen (AID 1963581); further: nearly all actives have a fitted effect of over 45% in size
Details: p53RE-bla HCT-116 viability, ATP luminescence, 16 h; series mostly up to 66 µM; activity change, negative = cytotoxicity: at the top concentration
Method in brief: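 HCT-116 p53RE-bla cells, 4,000/well, plated 5 h before compound pin transfer; 16 h at 37 C; bla substrate 2 h RT; then CellTiter-Glo, 30 min RT, luminescence.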
On the % scale 0 is the no-effect control and ±100 the full control effect.

Row | Compound | activity change, negative = cytotoxicity
1 | [O-][n+]1cccc(CO)c1 | -1.82% [at 30.3 µM]
2 | CC1OCCC1=O (stereo not drawn) | 21%
3 | CC(C)=CCC/C(C)=C/CC/C(C)=C/CO | -14.1%
4 | O=[N+]([O-])c1cc(Cl)c(Cl)c(Cl)c1Cl | 3.55%
5 | COCCOCC(OC)OC | 11.5% [at 30.3 µM]
6 | ClC(Cl)(Br)Br | -13.1%
7 | CCC(=O)c1cccc(Cl)c1 | -2.43%
8 | O=C1CCCc2c(O)cccc21 | 0.962% [at 30.3 µM]
9 | Cc1c(C)c2c(c(C)c1O)CC[C@@](C)(CCC[C@H](C)CCC[C@H](C)CCCC(C)C)O2 | -6%
10 | OC[C@@H](O)C(O)[C@@H](O)CO (stereo partly drawn) | -8.47%
11 | C[C@H](CCC(=O)O)[C@H]1CC[C@H]2[C@@H]3[C@H](O)C[C@@H]4C[C@H](O)CC[C@]4(C)[C@H]3C[C@H](O)[C@]12C | -11.1% [at 30.3 µM]
12 | Cc1ccco1 | 7.65%
13 | CN(C)c1ccc(C(c2ccccc2)c2ccc(N(C)C)cc2)cc1 | 6.61%
14 | CCCCOC(=O)C(C)Oc1ccc(Oc2ccc(C(F)(F)F)cn2)cc1 (stereo not drawn) | -7.22%

Test: p53 small molecule agonists, cell-based qHTS assay (AID 1963582; active means well fitted activation curve with a large enough effect in the signal ratio in the repeat runs, not every such curve was filed as active; the % refers to the signal ratio; further: potency means the concentration at half of the fitted maximal effect)
Details: HCT-116 p53RE-bla reporter, beta-lactamase FRET ratio, 16 h; series mostly up to 66 µM; activation: at the top concentration
Method in brief: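 Reporter line: p53RE-bla. Pre-incubation 5 h, 37 C, 5% CO2; compound (DMSO, pin tool) 16 h, 37 C; B/G FRET substrate 2 h RT; fluorescence intensity read.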

Row | Compound | activation | Potency
15 | O=C(O)CCC(=O)c1ccc(-c2ccccc2)cc1 | 0.185% [at 30.3 µM] | –
16 | CCCCCCCCOC(C)=O | 0.463% | –
17 | CC(C)(C)C(=O)/C=C/c1ccc(Cl)cc1 | -3.93% | –
18 | C[C@@H](CN1CC(=O)NC(=O)C1)N1CC(=O)NC(=O)C1 | 13.7% [at 30.3 µM] | –
19 | Cc1ccsc1C(=CCCN1CCC[C@@H](C(=O)O)C1)c1sccc1C | – | 500 nM (active)
20 | CCOc1nc2cccc(C(=O)O)c2n1Cc1ccc(-c2ccccc2-c2nn[nH]n2)cc1 | 0.116% [at 30.3 µM] | –
21 | CCOCCOCCOC(C)=O | 0.543% | –
22 | CO[Si](C)(OC)c1ccccc1 | 0.342% | –
23 | Cc1ccc(N(CC2=NCCN2)c2cccc(O)c2)cc1 | 10.5% [at 30.3 µM] | –
24 | COC(=O)c1ccccc1Cl | -0.975% | –
25 | CNS(=O)(=O)Cc1ccc2[nH]cc(CCN(C)C)c2c1 | -2.54% [at 30.3 µM] | –
26 | CCCCCCCCCC#N | -4.65% | –
27 | CCOC(=O)CCCCCCCCC(=O)OCC | 0.0064% | –
28 | COc1cccc(O)c1 | -0.0577% | –
29 | CC[C@H]1OC(=O)[C@H](C)[C@@H](O[C@H]2C[C@@](C)(OC)[C@@H](O)[C@H](C)O2)[C@H](C)[C@@H](O[C@@H]2O[C@H](C)C[C@H](N(C)C)[C@H]2O)[C@](C)(OC)C[C@@H](C)C(=O)[C@H](C)[C@@H](O)[C@]1(C)O | 0.699% | –
30 | [O-][n+]1cccc(CO)c1 | 3.29% [at 30.3 µM] | –
31 | CC1OCCC1=O (stereo not drawn) | -3.78% | –
32 | O=[N+]([O-])c1cc(Cl)c(Cl)c(Cl)c1Cl | 8.84% | –
33 | COCCOCC(OC)OC | 1.46% [at 30.3 µM] | –
34 | N[C@H]1CN(c2c(F)cc3c(=O)c(C(=O)O)cn(C4C[C@H]4F)c3c2Cl)CC12CC2 (stereo partly drawn) | 1.88% [at 30.3 µM] | –
35 | CCC(=O)c1cccc(Cl)c1 | -1.35% | –
36 | CC(C)(C)NC[C@H](O)COc1cccc2c1CCCC2=O | 4.46% [at 30.3 µM] | –
37 | COc1cc2nc(Cl)nc(N)c2cc1OC | 1.76% [at 30.3 µM] | –
38 | O=C1CCCc2c(O)cccc21 | 1.41% [at 30.3 µM] | –
39 | C=CC(=O)O | -0.404% [at 30.3 µM] | –
40 | Cc1c(C)c2c(c(C)c1O)CC[C@@](C)(CCC[C@H](C)CCC[C@H](C)CCCC(C)C)O2 | 0.818% | –
41 | OC[C@@H](O)C(O)[C@@H](O)CO (stereo partly drawn) | 1.11% | –
42 | C[C@H](CCC(=O)O)[C@H]1CC[C@H]2[C@@H]3[C@H](O)C[C@@H]4C[C@H](O)CC[C@]4(C)[C@H]3C[C@H](O)[C@]12C | 1.36% [at 30.3 µM] | –
43 | CCCCOC(=O)C(C)Oc1ccc(Oc2ccc(C(F)(F)F)cn2)cc1 (stereo not drawn) | -3.94% | –
